# Over roughly 33,000 sequences, “E-score (-0.5 to 0.5)” has its median near -0.043; the highest 2% begin near 0.37. The sample holds the highest values, similar sequences and a random draw of the others, so the mix is not that of the screen.
# Target: T1, Upc2 (UniProt Q12151)
# T1 sequence: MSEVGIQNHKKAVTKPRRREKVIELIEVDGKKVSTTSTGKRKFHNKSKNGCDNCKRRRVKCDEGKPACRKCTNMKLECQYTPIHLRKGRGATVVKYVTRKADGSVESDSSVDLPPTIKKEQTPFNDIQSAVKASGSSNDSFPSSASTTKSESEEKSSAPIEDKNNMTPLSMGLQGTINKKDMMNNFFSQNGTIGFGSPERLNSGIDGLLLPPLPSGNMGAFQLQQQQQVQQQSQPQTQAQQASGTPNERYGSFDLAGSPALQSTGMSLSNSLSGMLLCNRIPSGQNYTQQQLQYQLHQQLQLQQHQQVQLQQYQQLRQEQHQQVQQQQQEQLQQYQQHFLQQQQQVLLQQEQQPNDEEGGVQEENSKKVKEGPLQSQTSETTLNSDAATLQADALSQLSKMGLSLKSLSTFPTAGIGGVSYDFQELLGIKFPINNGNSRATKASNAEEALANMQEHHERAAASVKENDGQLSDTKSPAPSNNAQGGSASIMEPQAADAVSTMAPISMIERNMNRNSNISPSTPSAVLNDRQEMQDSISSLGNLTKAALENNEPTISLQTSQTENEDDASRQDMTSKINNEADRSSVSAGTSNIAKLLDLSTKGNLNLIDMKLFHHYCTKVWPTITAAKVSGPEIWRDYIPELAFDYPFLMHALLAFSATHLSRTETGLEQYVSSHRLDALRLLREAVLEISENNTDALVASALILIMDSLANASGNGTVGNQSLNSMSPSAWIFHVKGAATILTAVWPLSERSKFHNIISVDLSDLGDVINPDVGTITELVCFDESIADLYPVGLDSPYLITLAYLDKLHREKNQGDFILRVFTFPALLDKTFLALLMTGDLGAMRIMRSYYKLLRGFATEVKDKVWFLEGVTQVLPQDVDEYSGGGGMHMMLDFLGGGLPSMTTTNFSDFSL
# Experiment: PBM E-score (8-mer binding enrichment) (E-score (-0.5 to 0.5)); higher = stronger / more preferred TF binding
# Details: protein concentration: 200 nM; construct: GST-full length
# Experimental: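 Universal 'all 10-mer' protein binding microarrays (Agilent AMADID 015681) probed with GST-tagged S. cerevisiae TFs (full-length or DBD) made by in vitro transcription/translation (PURExpress), about 100-200 nM. Bound TF was detected with fluorescent anti-GST. Each ungapped 8-mer (which stands for itself and its reverse complement) is scored by the PBM enrichment score (E-score), a modified Wilcoxon-Mann-Whitney statistic from -0.5 to +0.5, computed with the Universal PBM Analysis Suite. Scale: above 0.35 generally sequence-specific binding.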
row,Sequence,PBM E-score
1,GTATAAGA,0.395
2,TGAATGCA,-0.0537
3,CTACGGAC,-0.0487
4,CCTTGCAA,-0.115
5,TCCGAGAA,0.248
6,AGTTTAAA,0.11
7,CCGAAACG,0.346
8,CATACCGC,0.00223
9,AGACGAGA,0.184
10,CCGAGGCC,0.102
11,CAGTAGTC,0.0468
12,GAAGTACC,0.114
13,AGTATGCA,-0.3
14,ACCCAACA,-0.221
15,CGCTGCAC,-0.0173
16,AACGACCC,0.365
17,GAGTCGCA,0.0248
18,CTCGCTCC,0.313
19,AACAATCA,-0.0313
20,GGTTACCA,0.156
21,ACGAACCA,0.376
22,CCTTTACG,0.418
23,ATCCGTAC,0.366
24,ATTGTGCC,-0.149
25,AAACGAAC,0.471

row,Sequence,PBM E-score
1,AACGAACT,0.371
2,CTTTTATC,0.00372
3,AGCGTACA,0.301
4,GAAACGAC,0.423
5,TCGTAGAA,0.39
6,CGGGGCAG,0.131
7,ATGCTGAA,-0.151
8,CCAAGTGG,-0.186
9,ATCGATAG,-0.0178
10,ACTAAACC,0.0385
11,AGTGAGAG,-0.279
12,AGTTCGTC,0.0871
13,CCTAAAGC,-0.082
14,TAAACGCA,0.399
15,TGTACCAA,0.03
16,AACGCTGA,0.0761
17,GGTTAAAC,0.232
18,ATACGTAA,0.334
19,ACGAGGAG,0.306
20,CTCGTACC,0.481
21,AAGGTCAG,-0.239
22,CGTTCGAA,0.221
23,ATTTTTCG,0.0906
24,AACGTATT,0.212
25,AACGAGCC,0.449

row,Sequence,PBM E-score
1,CGTATATC,0.454
2,ATCGCAGC,0.085
3,ATACGACG,0.483
4,AATGTACG,0.36
5,ACCGTTAT,-0.0125
6,CTCACGAA,0.0214
7,CGTATAAC,0.478
8,GCCCCAGA,-0.09
9,AGCGTTCA,-0.0376
10,AGTACCCC,-0.00507
11,CTCCGTAC,0.376
12,ACAAACGA,0.466
13,CCGACGAA,0.067
14,GTGCTCGA,0.0349
15,AGCCAACA,-0.098
16,GAAATTCC,-0.186
17,GCCGTTAA,0.292
18,CCGTATAA,0.483
19,CCATGGAC,-0.201
20,ACACGCGT,0.152
21,GAGAACGA,0.36
22,AGCCGTAT,0.378
23,AACGAAAC,0.37
24,CCGTTTAA,0.466
25,ATTCACGA,0.0672

row,Sequence,PBM E-score
1,ACTCCAAG,-0.152
2,AACGAACG,0.419
3,AGGACACT,-0.364
4,TGTTTAAA,0.0234
5,AGTAAACG,0.442
6,CTACGGAG,-0.138
7,GCCCTCGC,0.219
8,TAGTACGA,0.401
9,AGCTCCAT,-0.216
10,CAATCTTA,0.065
11,ACACAGCG,0.104
12,AACGTATG,0.239
13,AATGACCC,-0.157
14,CTGTATAC,0.281
15,ATTGTTGG,-0.153
16,GGAACTGA,-0.0729
17,CCCCAACG,-0.107
18,CGCATAGC,0.265
19,GGCGTTCA,0.0581
20,CCCGTAAG,0.208
21,ACACGGCG,-0.0227
22,GCGTTCCA,0.11
23,AGAGTAAT,-6e-05
24,ACGTACAA,0.309
25,GGATCGAC,-0.14

row,Sequence,PBM E-score
1,ACGTAAGA,0.146
2,CCGTACAA,0.413
3,CTTAGGCA,-0.361
4,CCGAGCCG,0.106
5,CCAATCGG,-0.174
6,ATTCTAAC,-0.125
7,AATGGTGT,-0.0602
8,CGTACCAC,0.407
9,GGACGATA,-0.181
10,CAGCTAGG,-0.352
11,ACGACGGC,0.333
12,CGTCGTAG,0.37
13,AGTACCAA,-0.0772
14,CTACGACA,0.311
15,GTACGGGA,0.389
16,GACTCGCA,-0.0142
17,TAATACTA,0.105
18,CGATCGTA,0.437
19,ACCGTATA,0.478
20,CCATCGTA,0.44
21,ATCCACCC,-0.179
22,AGCGATAA,0.0894
23,GGCGTCTA,-0.152
24,AGACGACA,0.104
25,AGTCAAGG,-0.208

row,Sequence,PBM E-score
1,CAGGTACA,-0.226
2,CATTAAGC,0.0328
3,ATTTCGTA,0.431
4,AAAATCTG,-0.0273
5,ACCAAACC,-0.0475
6,GCGAGTTA,0.116
7,ATTACCAA,-0.131
8,GACGTAAC,0.0258
9,CTTGTATC,-0.0734
10,ACCGTATG,0.381
11,AATATACA,0.0677
12,CACGTATC,0.132
13,AGAATAGC,-0.229
14,AGTATAGC,0.128
15,GATCGATC,-0.03
16,ACCGAAGG,0.0458
17,CTTGAAGC,-0.183
18,GTATAAAC,0.4
19,AAGGTGGC,-0.0337
20,ATATAGCA,-0.0248
21,GGTATGAA,0.0119
22,CTGTCGTA,0.447
23,AGTCTTTA,-0.0445
24,CGCATAGA,0.158
25,GGTTCAGA,-0.186

row,Sequence,PBM E-score
1,CGTACACG,0.423
2,ACGACTCA,0.29
3,GGAAGAAA,-0.136
4,AAACTTTA,-0.0184
5,CCGTTTAC,0.451
6,ATATGGTA,0.158
7,ACAAGCCC,-0.1
8,CCTTTATC,-0.132
9,AAGAGGTC,-0.186
10,GGCTCGAA,-0.0434
11,AGGGCTAC,-0.113
12,AGCGTTTG,0.149
13,AAACGGTG,0.386
14,CCTATACA,0.151
15,GTGTCCTA,-0.0178
16,AATAAACG,0.429
17,AGACCCTG,-0.259
18,AACGTTCG,0.212
19,GCGTAACA,0.118
20,CTGTCGTC,0.00126
21,AAAGGTGT,0.0174
22,AGGAACGA,0.449
23,AGTTCTCA,-0.107
24,CCTGTACC,-0.0294
25,GGCTTTGA,-0.0097

row,Sequence,PBM E-score
1,TTTAGAAA,0.133
2,CAGGACTC,-0.0969
3,CGTTCAAC,0.382
4,AGTTCAAC,0.00196
5,ATGTAAAC,0.27
6,GGTAACGA,0.346
7,ACCGCCAG,-0.0637
8,CAGAGACA,-0.356
9,GCGTCGCA,0.19
10,ACGAGACT,0.337
11,AGTATAAC,0.172
12,CTCTTGCC,-0.16
13,GCCATCTA,-0.299
14,AGAGGCAC,-0.00593
15,ACTCTAGC,-0.12
16,GATCTCCC,-0.162
17,ACATCGTC,-0.00985
18,TGCAAGAA,-0.0985
19,GGCGTTAA,0.161
20,ACGAGTGG,0.295
21,GCCGGGTA,-0.143
22,CCACCGAA,-0.00574
23,GCATCGAA,0.00261
24,CACGTTAA,0.131
25,ACCAAACA,0.208

row,Sequence,PBM E-score
1,AGGTATAA,0.198
2,CACGAGAG,0.0635
3,ATCTACGA,0.313
4,GCGACGCA,0.108
5,GGCACCAA,-0.0665
6,CAGTGTCC,-0.141
7,CTCGGCGC,0.069
8,CAGGAACC,-0.161
9,GGTTACGA,0.408
10,CGTACCGA,0.398
11,CTTACGCC,0.0225
12,TCTCGTAA,0.434
13,AGCCGTGG,-0.17
14,GCACGTTA,0.182
15,AAACGGAC,0.337
16,TATACGGA,0.47
17,CGCGTTTC,0.0838
18,ACAATATC,0.125
19,AGAAACGA,0.4
20,CTTGCAGA,-0.17

# From the supplement of paper PMC3334620
